Compound activity (PubChem BioAssay)
This is a sample that favours compounds with a hit; in the whole collection about 8.1% have one here.
SW480 rereplic = inducers of DNA re-replication in SW480 colon cancer cells; SW480 DNA re-replication, Hoechst DNA content imaging, 48 h; Potency, µM (doses to about 46.1 µM), inactives show top-dose re-replication activation, most hits filed as activators; 340,000 compounds, 1.8% hits; AID 624297; also: % of control where 0% means no effect; nearly all actives have a fitted effect of over 55% in size
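250 cells/well; 23 nL cpd via pin tool; 48 hr, 37 C, 5% CO2; Hoechst 40 min; imager read of total nuclear intensity, ex 405/em 500-530 nm.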
ELG1 repair inh = ELG1-dependent DNA repair inhibition; HEK293T ELG1-luciferase reporter, luminescence, 16 h; DNA damage induced by 5-fluorouridine; Potency, µM (highest dose often 46.1 µM), for the others: at the highest dose activity change, negative = inhibition, hits mostly inhibitors; 330,000 compounds, 2.3% hits; AID 504467; also: % is scaled to controls: 0 for no effect and ±100 for the full control effect; nearly all actives have a fitted effect of over 55% in size
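Luminescence from the luciferase reporter, measured 30 min after ONE-Glo reagent at room temperature, was the read-out. Beforehand, 2,000 cells per well were exposed for 16 hr at 37 °C to 5-fluorouridine together with compound or vehicle.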
KB-V1 MDR tox = KB-V1 MDR subline cytotoxicity; KB-V1 MDR cells viability, CellTiter-Glo, 72 h; Potency, µM (doses to about 46.1 µM), usual class: cytotoxic; 400,000 compounds, 3.4% hits; AID 1347076; also: % is scaled to controls: 0 for no effect and ±100 for the full control effect; nearly all actives have a fitted effect of over 60% in size
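Potencies derive from concentration-effect curves fitted to normalized luminescence (CellTiter-Glo) of KB-V1 cells treated for 72 h at 37 degrees C in phenol-red-free DMEM containing 10% FBS.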
KB-3-1 tox = kills parental KB-3-1 adenocarcinoma cells. KB-3-1 viability, CellTiter-Glo ATP luminescence, 72 h. 400,000 compounds, 1.4% hits. Potency, µM (top dose mostly 46.1 µM), actives largely listed as cytotoxic; also: % is scaled to controls: 0 for no effect and ±100 for the full control effect; nearly all actives have a fitted effect of over 60% in size
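KB-3-1 parental drug-naive adenocarcinoma cells in DMEM/10% FBS, incubated 72 h at 37 C with pin-transferred compounds across a concentration series. Viability by CellTiter-Glo luminescence; concentration-response curves fitted after normalization.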
MCF10A rereplic = DNA re-replication induction in MCF 10a cells; MCF 10A DNA re-replication, Hoechst nuclear intensity, 48 h; Potency, µM (series often up to 46.1 µM), inactives show at the highest dose activity, positive = re-replication, hits mostly activators; 350,000 compounds, 2.9% hits; AID 624296; also: % of control where 0% means no effect; nearly all actives have a fitted effect of over 50% in size
* marks the source's active call; other numbers are inactive results; i = inactive; ? = inconclusive; nt = no result given; [ ] = remark or other dose. Calls follow the shape of the dose curve; as a rule, active = well fitted curve in the direction sought with a large enough effect; inconclusive = small, poorly fitted or top-dose-only effect, or another doubt; inactive = no such curve, though single readings can be large; an effect the other way counts as inactive or inconclusive. Potency is read from the fitted curve at half-maximal effect.

SMILES	SW480 rereplic	ELG1 repair inh	KB-V1 MDR tox	KB-3-1 tox	MCF10A rereplic
O=C(CCl)NC(Cc1ccccc1)c1ccccc1 (stereo not given)	16.4µM*	?	?	?	?
Cc1ccc(Cn2c(C(CO)Nc3nc(-c4ccc(F)cc4)cs3)nc3ccccc32)cc1 (stereo not given)	17.6%	nt	i	16.4µM*	?
CCOc1cc(CN2CCN(C(=O)c3cccc4ccccc34)CC2)ccc1OC	?	14.6µM*	?	i	-1.3%
Cc1ccc(-n2ncc3c(NCc4ccco4)ncnc32)cc1C	?	?	i	i	0.0%
CCCn1c(=O)n(C)c(=O)c2c(SCC(=O)Nc3cc(C)on3)nc(C(C)(C)C)nc21	-2.7%	8.2µM*	i	?	?
Cn1c(C=O)c(C#CC(C)(C)O)c2ccccc21	-1.6%	4.6%	i	i	-7.9%
COC(=O)c1cccc(NC(=O)c2cc(OC)c(OC)c(OC)c2Br)c1	-0.7%	11.6µM*	?	i	4.6%
N#C/C(=C\c1ccc(F)cc1)C(=O)Nc1ccccn1	4.11µM*	2.0%	i	i	5.2%
CN(C(=O)c1cccc(NC(=O)Cc2ccc(NC(=O)C3CCCN(C(=O)C4CC4)C3)cc2)c1)C1CCCCC1 (stereo not given)	2.59µM*	nt	i	i	10.4%
CCCCCCCOC(=O)C[N+](C)(C)CCOC1CC2CCC1(C)C2(C)C (stereo not given)	?	?	i	20.6µM*	?
O=c1c(-c2cc3ccccc3o2)[n+]([O-])c2ccccc2n1OCc1ccccn1	1.9%	?	3.66µM*	i	?
COc1ccccc1C=CC(=O)C=Cc1ccccc1OC	8.2µM*	nt	?	?	3.26µM*
Cc1ccc(N(Cc2ccccc2)C(=O)c2cc(S(=O)(=O)N3CCOCC3)ccc2F)cc1	-0.9%	15.9%	9.2µM*	i	19.9%
CCC(C(=O)NC(N)=O)c1ccccc1 (stereo not given)	-6.3%	nt	nt	nt	7.6%
O=C1/C(=C/c2cccc(Cl)c2)SC(=S)N1CCC(=O)N1CCCCC1CCO (stereo not given)	?	-26.8%	i	i	10.4%
COc1cccc2cc(C(=O)NCC3CCCO3)c(=O)oc12 (stereo not given)	-9.6%	?	i	i	-1.7%
CCCCn1ccnc1C(=O)c1cc(S(=O)(=O)N2CCOCC2)ccc1C	-2.1%	6.51µM*	i	i	1.7%
CCOC(=O)c1ccc2nc(C(F)(F)F)[nH]c(=O)c2c1	-2.8%	5.2%	i	i	15.7%
COc1ccccc1NC(=O)c1cc2c(CO)cnc(C)c2oc1=Nc1cc(OC)c(OC)c(OC)c1	-0.2%	1.0%	i	i	-0.1%
CC(=O)NC(CCc1ccc(Cl)c(Cl)c1)c1cccc(O)c(=O)c1 (stereo not given)	nt	nt	8.2µM*	?	nt
Cc1ccc(-c2cc(-c3ccccc3Cl)c(C#N)c(N)n2)o1	?	?	i	i	?
CCOC(=O)C1CCN(C(=O)C(CC)c2ccccc2)CC1 (stereo not given)	18.4µM*	0.0%	i	i	-2.4%
NC(=O)C(=O)N/N=C/c1c2ccccc2cc2ccccc12	?	-0.8%	i	i	23.1µM*
COc1ccc(/C=C2\Sc3ccc(C(=O)N4CCc5ccccc5C4)cc3N(C)C2=O)cc1	nt	-2.3%	nt	nt	nt
COC(=O)Nc1ccc(S(=O)(=O)NNC(=O)c2c(O)c3ccccc3[nH]c2=O)cc1	?	-1.7%	i	i	20.6µM*
SMILES	SW480 rereplic	ELG1 repair inh	KB-V1 MDR tox	KB-3-1 tox	MCF10A rereplic
Fc1ccc(NC(=S)N/N=C/c2ccc(F)c(F)c2)cc1	-5.3%	14.0%	i	i	-3.2%
O=C(C1CC1)N1CCN(c2nc3ccccc3s2)CC1	1.2%	?	?	i	-2.2%
COc1cccc(/C=C/C(=O)c2ccc(C)c([N+](=O)[O-])c2)c1	?	?	i	i	6.51µM*
COCC(=O)OCC(=O)Nc1ccc(Cl)cc1[N+](=O)[O-]	-31.0%[1.84 µM]	?	i	i	11.2%
CSc1n[nH]c2nc3c(c(=O)n12)C1(CCCCC1)Cc1ccccc1-3	?	4.4%	?	?	?
CCOC(=O)N1CCN(C(=O)CSCC(=O)Nc2nc(-c3ccc(Cl)s3)cs2)CC1	10.1%	16.4µM*	i	i	11.5%
OC(COc1ccc(Br)cc1)Cn1ccnc1 (stereo not given)	-5.2%	-9.2%	i	i	0.8%
Cc1onc(-c2ccccc2)c1C(=O)NCc1cccnc1	-22.2%	-5.0%	i	i	-3.6%
O=C(CSCc1ccccc1)Nc1cc([N+](=O)[O-])ccc1F	7.4%	6.0%	i	i	-1.0%
C#CCN(C)CC/C=C1\c2ccccc2CSc2ccccc21	16.4µM*	-8.8%	i	i	?
O=C(NNC(=O)c1ccccc1Cl)c1ccncc1	?	?	i	i	-1.7%
O=C(c1cnn2c(C(F)F)cc(-c3ccccc3)nc12)N1CCOCC1	-14.5%	-9.2%	i	i	6.2%
CC(C)(C)OC(=O)NCc1ccc(NC(=O)c2nc[nH]c2C(=O)Nc2cc(Br)ccc2F)cc1	nt	nt	i	i	nt
CC1CN(S(=O)(=O)c2ccc(C(=O)Nc3ccc(S(=O)(=O)N4CCOCC4)cc3)cc2)CC(C)O1 (stereo not given)	-0.9%	8.2µM*	i	i	11.3%
O=C(O)c1ccc(Sc2nnc(-c3cccc(Br)c3)o2)c([N+](=O)[O-])c1	-1.0%	-5.9%	i	i	10.7%
CCOC(=O)Cn1c(=O)n(C2CCCCC2)c2nc(-c3cccc(F)c3)nc(C(N)=O)c21	nt	nt	i	i	nt
CCOc1ccc(N(CC(=O)N2CCN(c3ccccc3F)CC2)S(=O)(=O)c2c(C)noc2C)cc1	0.7%	-14.0%	i	i	1.0%
O=C(COc1ccccc1)Nc1ccc2c(c1)nc1n2CCSC1	-3.4%	?	?	i	-2.8%
Cc1nc2c(C(=O)O)cnn2c(C)c1Cc1ccccc1	nt	nt	i	i	nt
O=C(CCN1C(=O)c2ccccc2C1=O)C1=NN[C@@H]2C(=O)N(c3cccc(F)c3)C(=O)[C@H]12	2.4%	2.9%	i	i	-5.2%
CC(=O)c1ccc(NC(=O)Nc2ccc3snnc3c2)cc1	nt	nt	?	i	nt
Clc1ccc2nc3ccccc3cc2c1	nt	nt	i	i	nt
Fc1ccc(/C=N/NC(=S)Nc2ccc(Cl)cc2Cl)cc1	?	-4.4%	?	5.17µM*	9.7%
CN(c1ccccc1C(=O)Nc1ccc(S(=O)(=O)N2CCCC2)cc1)S(C)(=O)=O	1.9%	-11.8%	i	i	4.1%
